PubChem BioAssay AID1851 (National Center for Advancing Translational Sciences (NCATS), 2009)
About 5,700 (36%) of roughly 16,000 compounds were called active. Inconclusive results (about 24%) are left out. Calls come from the whole dose curve; as a rule, active = well fitted curve in the direction sought with a large enough effect; inconclusive = small, poorly fitted or top-dose-only effect, or effect the other way; inactive = no such curve, though single readings can be large or run the other way. This is one part of the list.

Biological target: Cytochrome P450 1A2 (Homo sapiens) (UniProt P05177)
Assay: Cytochrome panel assay with activity outcomes
Conditions: recombinant CYP, pro-luciferin dealkylation, luminescence, p450-cyp1a2; series mostly up to 57.1 µM; activity, negative = inhibition: at the top concentration
% is set by controls: 0 for no effect and ±100 for the full control effect.

Cytochrome P450 1A2 (Homo sapiens), sequence (P05177 whole entry, looked up): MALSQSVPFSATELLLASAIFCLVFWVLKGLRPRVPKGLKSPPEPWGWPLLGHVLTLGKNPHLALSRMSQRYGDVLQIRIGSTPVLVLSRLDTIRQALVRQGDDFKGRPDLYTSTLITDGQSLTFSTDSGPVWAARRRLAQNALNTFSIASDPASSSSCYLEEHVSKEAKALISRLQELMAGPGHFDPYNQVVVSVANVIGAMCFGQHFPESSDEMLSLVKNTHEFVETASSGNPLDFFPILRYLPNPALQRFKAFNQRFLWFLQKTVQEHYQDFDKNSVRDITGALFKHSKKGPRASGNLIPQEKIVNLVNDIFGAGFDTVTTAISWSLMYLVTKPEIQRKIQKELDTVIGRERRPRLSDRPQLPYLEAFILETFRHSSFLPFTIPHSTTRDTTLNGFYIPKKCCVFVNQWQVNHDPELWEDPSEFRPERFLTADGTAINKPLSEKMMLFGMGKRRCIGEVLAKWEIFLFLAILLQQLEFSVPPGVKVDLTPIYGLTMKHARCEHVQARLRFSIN

| SMILES | activity, negative = inhibition | AC50 |
| --- | --- | --- |
| CC(C)C(O)(C(C)C)C(C)C | -8.65% [at 11.4 µM] (inactive) | – |
| COc1ccc(CCN(C)CCc2ccc(OC)c(OC)c2)cc1OC | -18.9% (inactive) | – |
| CN(Cc1cc(C(C)(C)C)cc(Br)c1O)Cc1cc(C(C)(C)C)cc(Br)c1O | – | 3160 nM (active) |
| CC(C)=CCC/C(C)=C/CO/N=C1/C[C@@H](O)[C@@H](O)[C@@H]2[C@@H]3C(=O)N(C[C@@H]4CCCO4)C(=O)[C@H]3CC[C@H]12 | -0.0642% [at 11.4 µM] (inactive) | – |
| COCCn1c(=O)cnc2cnc(Nc3ccccc3)nc21 | – | 1000 nM (active) |
| O=[N+]([O-])C(/C=C(\Cl)[N+](=O)[O-])=C1N(Cc2ccc(Cl)nc2)CCN1Cc1ccc(Cl)nc1 | -20% (inactive) | – |
| COc1cc(CNCCc2ccccc2)ccc1OCC(=O)NC(C)(C)C | -16.3% (inactive) | – |
| O=C1CC[C@H](NC(=O)c2ccccc2)C(=O)N1 | -20.9% [at 11.4 µM] (inactive) | – |
| Cn1c(-c2ccc(Br)cc2)cnc1NCc1cccnc1 | – | 12600 nM (active) |
| CC(=O)Nc1ccc(OCC(O)Cn2cnc3ccccc32)cc1 (centres undefined) | -3.03% (inactive) | – |
| Cc1n[nH]c(=O)[nH]c1=O | -6.49% [at 25.6 µM] (inactive) | – |
| Cc1cn([C@H]2C[C@H](O)[C@@H](COC(N)=O)O2)c(=O)[nH]c1=O | -14.6% [at 2.29 µM] (inactive) | – |
| CC(C)OP(=O)(OC(C)C)C(NC(=O)c1ccc(Br)cc1)c1ccccc1 (centres undefined) | -25.6% (inactive) | – |
| N#Cc1nc(COc2ccccc2Cl)oc1NCc1ccco1 | – | 14100 nM (active) |
| CN(C)/C=C/C(=O)c1ccc(F)cc1 | – | 11200 nM (active) |
| CCOc1ccccc1Nc1ccc(N)cc1S(=O)(=O)O | -12.6% [at 2.29 µM] (inactive) | – |
| Clc1ccc2c(NCCNC3CCCCC3)ccnc2c1 | -10.2% [at 2.29 µM] (inactive) | – |
| COCCn1c(=O)c(-c2cccs2)nc2cnc(OC)nc21 | – | 2510 nM (active) |
| C[C@@H](c1ccccc1)N1C(=O)[C@H]2[C@H]3[C@H](O)[C@H](O)C/C(=N/OCc4ccccc4)[C@H]3CC[C@@H]2C1=O | -3.77% [at 11.4 µM] (inactive) | – |
| CS(=O)(=O)c1ccccc1COC(=O)Nc1ccc(Cl)cc1 | – | 17800 nM (active) |

| SMILES | activity, negative = inhibition | AC50 |
| --- | --- | --- |
| COc1ccccc1-c1cc(NCc2cccs2)ncn1 | – | 1580 nM (active) |
| CCCCN1C(=O)C(NC(=O)c2cccnc2)(C(F)(F)F)C2=C1CC(C)(C)CC2=O (centres undefined) | 3.24% (inactive) | – |
| N#Cc1cccc(-c2nc(Nc3ccncc3)c3ccccc3n2)c1 | – | 631 nM (active) |
| Cc1ccccc1-c1cncnc1Nc1ccc(F)cc1 | – | 10000 nM (active) |
| CSc1nc(C)c2c(n1)N(c1ccc(C(C)C)cc1)CC2 | – | 2000 nM (active) |
| COC(=O)c1ccccc1NC(=O)c1cc2nc(C3CC3)cc(C(F)(F)F)n2n1 | – | 1580 nM (active) |
| CNc1nc(-c2ccoc2)nc2ccccc12 | – | 398 nM (active) |
| CCOc1ccc(-c2nnc(-c3ccncc3)o2)cc1 | – | 2510 nM (active) |
| CC1(C)CC(=O)c2cnc(N)nc2C1 | 3.27% (inactive) | – |
| CCOC(=O)C1=C2SCC(=O)N2C(N)=C(C#N)C1 | – | 1260 nM (active) |
| CS(=O)(=O)N1CCC[C@@]2(CCN(c3ccncc3)C2)C1 | -0.751% (inactive) | – |
| O=C1O[C@@H]([C@H](O)[C@H](O)[C@H](O)CO)[C@@H](O)[C@@H]1O | -12.7% [at 11.4 µM] (inactive) | – |
| Oc1ccc(Cl)cc1C=Nc1cnc2ccccc2c1 | -13.2% [at 2.29 µM] (inactive) | – |
| Clc1ccc(-c2nnc(-c3ccc(Br)cc3)c(N3CCSCC3)n2)cc1 | – | 1120 nM (active) |
| Cn1c(C(F)(F)F)nc2c(=O)oc3ccccc3c21 | – | 158 nM (active) |
| COc1cc(OC)c(C#N)c(S(=O)(=O)Cc2ccccc2)c1 | – | 15800 nM (active) |
| CCOc1ccc(NC(=O)CN2CCN(S(=O)(=O)c3ccc(Cl)cc3)CC2)cc1 | – | 25100 nM (active) |
| Cc1cccc(CNc2ccnc(-c3ccc(C(=O)N(C)C)cc3)n2)c1 | – | 25100 nM (active) |
| O=C(c1ccccc1)N(Cc1ccco1)C1CCS(=O)(=O)C1 (centres undefined) | -7.86% (inactive) | – |
| O=C(O)Cc1ccc2c(c1)N(S(=O)(=O)c1cccc(C(F)(F)F)c1)CC(C(=O)O)O2 (centres undefined) | -19.2% (inactive) | – |

| SMILES | activity, negative = inhibition | AC50 |
| --- | --- | --- |
| CCCCC(=O)Nc1sc2c(c1C(=O)OCC)CCC(C=O)=C2Cl | – | 2510 nM (active) |
| O=C(O)c1cscc1Cc1cccs1 | -18.8% [at 11.4 µM] (inactive) | – |
| Cn1c(=O)c(-c2ccc(F)c(F)c2)nc2cncnc21 | – | 158 nM (active) |
| CSc1nc(N)nc(SCC(=O)Nc2ccc(Cl)cc2)c1C#N | – | 891 nM (active) |
| CCOC(=O)c1c(-c2ccccc2)nc2c(C)cccn12 | – | 708 nM (active) |
| COc1ccc(S(=O)(=O)N2CCCN(CC(=O)Nc3ccc(OC)c(Cl)c3)CC2)cc1 | – | 1410 nM (active) |
| Cc1ccc(S(=O)(=O)N(CCCN2CCCC2=O)Cc2cc3c(C)ccc(C)c3[nH]c2=O)cc1 | -21% (inactive) | – |
| CCCC(=O)NNC(=O)Nc1ccccc1 | -5.14% (inactive) | – |
| CCN1CCN(CCC(=O)Nc2cccc(OC)c2)CC1 | 3.85% (inactive) | – |
| C[C@]12CC3CC(N)(C1)C[C@@](C)(C3)C2 | -0.566% (inactive) | – |
| Cc1c(Cl)c(S(N)(=O)=O)cc(S(N)(=O)=O)c1NC(=O)c1ccc(Cl)cc1 | -2.26% [at 11.4 µM] (inactive) | – |
| CN1CCN(c2ncc3nc(-c4cccs4)c(=O)n(C[C@H]4CCCO4)c3n2)CC1 | – | 12600 nM (active) |
| COc1ccc(/C=C/C(=O)NCc2cn(C)nc2C)cc1COc1ccc(Br)cc1 | -26.8% (inactive) | – |
| O=[N+]([O-])c1ccc2nc(-c3ccc(Cl)cc3)n(OCc3ccccc3)c2c1 | – | 2510 nM (active) |
| CO[C@@H]1/C=C\CC(=O)N[C@@H](C)C(=O)OC[C@H](NS(=O)(=O)c2ccc(C)cc2)[C@H](C)/C=C\CC(=O)OC[C@H]1C | 8.52% [at 11.4 µM] (inactive) | – |
| COc1ccc(NC(=O)N2CCCC3(CCNCC3)C2)cc1 | -1.6% (inactive) | – |
| CCNCCCNCCCNCCCNCC | -9.81% (inactive) | – |
| CCOC(=O)c1cnn(-c2nc(-c3cccc(F)c3)cs2)c1C(F)(F)F | – | 2240 nM (active) |
| COCCNC(=O)c1cc(-c2cccc(OC)c2)on1 | – | 12600 nM (active) |
